# In PubChem BioAssay (EPA / NIEHS):
# Values joined by “and” are separate entries in the source; they are usually repeats but may differ in a detail not shown here. Equal values may be shown once. Results filed as inconclusive are left out. The source holds several records for some structures; these can differ, active in one and inactive in another. Active and inactive are the calls of the source. Rule for the calls: active = hit-call score of the fitted dose curve at least 0.9, where 1 is the maximum; inconclusive = response in the unintended direction; inactive = score below 0.9.
# How the values were obtained:
# [1] = TOX21_p53_BLA_p2_viability: Viability Assessment in the Tox21 HCT-116 p53 Agonism Beta-lactamase Assay, Phase 2 (AID 2283591);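 note: compound exposure lasted 16 h at 37 °C; actives lower the ATP signal meaning cytotoxicity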
# Procedure, shortened: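 HCT-116 p53-bla cells (4000/well) rested 5 h at 37C, then received compounds in DMSO (217-fold dilution) for 16 h at 37C, 5% CO2. After the CCF4 read, CellTiter-Glo was added; ATP luminescence was read after 30 min at room temperature.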
# [2] = target: Cellular tumor antigen p53 (Homo sapiens) (UniProt P04637); experiment: TOX21_p53_BLA_p2_ratio: Tox21 HCT-116 p53 Agonism Beta-lactamase Assay, Ratio, Phase 2 (AID 2283592)
# Chain of Cellular tumor antigen p53 (Homo sapiens) (P04637 whole entry, looked up): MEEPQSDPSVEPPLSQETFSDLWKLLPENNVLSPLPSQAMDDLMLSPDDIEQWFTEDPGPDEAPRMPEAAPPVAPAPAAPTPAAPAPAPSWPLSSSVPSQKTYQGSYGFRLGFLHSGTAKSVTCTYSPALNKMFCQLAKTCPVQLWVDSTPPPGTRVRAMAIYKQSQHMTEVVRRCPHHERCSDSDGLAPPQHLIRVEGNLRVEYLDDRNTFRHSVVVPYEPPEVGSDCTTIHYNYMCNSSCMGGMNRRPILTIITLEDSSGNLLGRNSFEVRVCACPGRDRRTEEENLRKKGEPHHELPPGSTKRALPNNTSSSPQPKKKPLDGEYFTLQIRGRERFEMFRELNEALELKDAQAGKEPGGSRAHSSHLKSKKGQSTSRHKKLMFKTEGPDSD
# Procedure, shortened: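 Ratio endpoint: beta-lactamase cleavage of CCF4-AM, blue (460 nm) over green (530 nm). HCT116 reporter line; 16 h treatment, 37C; substrate 2 h RT.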
# [3] = ATG_XTT_Cytotoxicity: Cytotoxicity Assessment in the Attagene TRANS-FACTORIAL HepG2 Assay (AID 2283584);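 for AC50: cells exposed to compound for 24 h before reading; active means loss of viability signal versus DMSO baseline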
# Procedure, shortened: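 HepG2 human liver cells, transiently transfected with multiple GAL4-UAS reporter units, were dosed and read at 24 h by XTT as cell number. Loss of signal was fitted relative to DMSO negative control baseline.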
compound,measurement,setting,value
CCCCCCCCCCCCOC(=O)c1cc(O)c(O)c(O)c1,AC50,[1],21.7 µM (active) and 28.2 µM (active)
O=C1OC(=O)c2cc(-c3ccc4c(c3)C(=O)OC4=O)ccc21,outcome,[1],inactive
same,outcome,[2],inactive
Cc1cc(Cc2cc(C)cc(C(C)(C)C)c2O)c(O)c(C(C)(C)C)c1,AC50,[1],10.8 µM (active) and 10.5 µM (active)
CCOC(C)=O,outcome,[2],inactive
CC(=O)CC(C)C,outcome,[3],inactive
same,outcome,[1],inactive
same,outcome,[2],inactive
CCCCCCCCC1CCC(=O)O1 (centres undefined),outcome,[1],inactive
CCCCCCCCCCCCCC[n+]1ccccc1,outcome,[1],inactive
same,AC50,[2],4.85 µM (active)
C=CC(C)(CCC=C(C)C)OC(C)=O (centres undefined),outcome,[2],inactive
O=C1c2ccccc2C(=O)c2c(O)c(O)cc(O)c21,outcome,[3],inactive
same,AC50,[2],42.8 µM (active)
O=C(Nc1cccc([N+](=O)[O-])c1)c1cc2ccccc2cc1O,outcome,[3],inactive
same,AC50,[2],1.17 µM (active)
Nc1ccc(O)c(C(=O)O)c1,outcome,[3],inactive
same,outcome,[2],inactive
CCCCCCCCCCCC[N+](C)(C)CCCCCCCCCCCC,AC50,[3],62.4 µM (active)
same,AC50,[2],41.4 µM (active)
CCOC(=O)CN[C@@H](C(=O)N1CC[C@H]1C(=O)NCc1ccc(/C(N)=N/O)cc1)C1CCCCC1,outcome,[3],inactive
same,outcome,[2],inactive
COCN(COC)c1nc(N(COC)COC)nc(N(COC)COC)n1,outcome,[1],inactive
O=C(O)c1cccc(C(=O)O)n1,outcome,[2],inactive
Clc1ccc(Nc2nnc(Cc3ccncc3)c3ccccc23)cc1,outcome,[2],inactive
CC(C)(C)c1ccc(O)c(O)c1,outcome,[1],inactive
same,outcome,[2],inactive
CC(=O)Nc1ccc(S(N)(=O)=O)cc1,outcome,[1],inactive
c1ccc(CNc2ncnc3c2ncn3C2CCCCO2)cc1 (centres undefined),outcome,[1],inactive
CCC1CO1 (centres undefined),outcome,[3],inactive
same,outcome,[2],inactive
Cc1ccc(S(=O)(=O)O)cc1,outcome,[1],inactive
c1cnc2c(c1)ccc1cccnc12,outcome,[3],inactive
same,AC50,[2],38.3 µM (active)
same,outcome,[2],inactive
CCCCCCc1ccc(N)cc1,outcome,[2],inactive
Oc1ccc(Cc2ccccc2O)cc1,outcome,[3],inactive
same,outcome,[2],inactive
CC(C)(C)C1CCCCC1O (centres undefined),outcome,[1],inactive
same,outcome,[2],inactive
CC(C)(C)c1ccc(CCC=O)cc1,outcome,[3],inactive
same,outcome,[1],inactive
CC1=CC(=O)c2ccccc2C1=O,outcome,[3],inactive
same,outcome,[2],inactive
